# Test results reported in PubChem BioAssay (EPA / NIEHS).
# The source made the active and inactive calls. How the source made its calls: active means hit-call score of the fitted dose curve at least 0.9, where 1 is the maximum; inactive means score below 0.9.
# Read-out: Interleukin 6 (IL6), IL6 (gene 3569)
# Test: LTEA_HepaRG_IL6: Life Technologies and Expression Analysis (LTEA) Assay for Interleukin 6 (IL6) using HepaRG (AID 2283509)
# Details: mRNA level, 48 h; actives raise or lower the signal
# Protocol: LTEA_HepaRG is a cell based, multiplexed-readout assay that uses HepaRG, a human liver cell line, with measurements taken at 48 hours after chemical dosing on a 96-well plate.LTEA_HepaRG_IL6 is one of 102 assay component(s) measured in the LTEA HepaRG cell culture assay. It is a marker of Inflammation.Data from the assay component LTEA_HepaRG_IL6 was analyzed into 1 endpoint. This assay endpoint, LTEA_HepaRG_IL6, was analyzed with bidirectional fitting relative to DMSO as the negative control and baseline of activity. Using a type of inducible reporter, measures of mRNA induction for gain or loss-of-signal activity can be used to understand regulation of transcription factor activity. To generalize the intended target to other relatable targets, this assay endpoint is annotated to the cytokine intended target family, where the subfamily is interleukins.
# A total of 1060 chemcials from the ToxCast library were tested in eight-point concentration-response experiments. Cell culture and cytotoxicity assays were conducted at Thermo Fisher Scientific's Custom Services facility (Madison, WI). A single lot of human HepaRG cells (Thermo Fisher Scientific, Frederick, MD) was used for the cell culture experiments. 96-well format collagen type I coated plates of human HepaRG cells were prepared using established methods. Briefly, cryopreserved HepaRG cells were thawed, plated at a density of approximately 100,000 cells/well in HepaRG Thaw, Plate, and General Purpose media (HPRG770, Thermo Fisher Scientific), and incubated for 48 hours. 0.5% DMSO was selected as vehicle control to balance the requisite need of DMSO in HepaRG cultures to maintain differentiation (for example, baseline metabolism, proportions of hepatocytes vs. cholangiocytes), while enabling further hepatic receptor pathway activation (for example, PXR and CAR) in response to chemical exposure. 48 hours after plating, the culture medium was replaced with HepaRG Serum-Free Incudtion Media. Cells were exposed to each test chemical in duplicate and maintained in CO2 incubators for another 48 hours. Chemical plates were thawed to room temperature and 200x concentrations of treatment groups were prepared. 8-point conentration-reponse curves were made with the highest exposure at 100 uM, followed by half-log dilutions, all in 0.5% DMSO. Each test plate contained variouse controls, induction positive controls (1mM phenobarbital), cytotoxicity positive controls ([…] aflatoxin B1), vehicle controls (0.5% DMSO), and total lysis controls (0.5% DMSO). Cell morphology images were taken using an Essen IncuCyte FLR automated microscope, with six 96-well plates imaged in about 24 minutes. Images were captured and exported and JPEG files. Spent culture media was transfered to black-well plates for the LDH assay, and remaining media was sorted at -80 C for later use. Cells were treated with RLT buffer and frozen until shipped for gene expression analysis. Total RNA was isolated from the cell suspension in 75 uL of Buffer RLT (Qiagen, Germantown, MD 20874) by Quintiles/Expression Analysis (Durham, NC) using a custom isolation procedure. Total RNA from each plate well was transferred to a preamplification plate. Fluidigm's 96.96 Dynamic ArrayTM (Fluidigm, Amsterdam, the Netherlands) technology was used for gene expression analyses by quantitative reverse transcription polymerase chain reaction (qRT-PCR, performed by Quintiles/Expression Analysis, Durham, NC)89. Standard TaqManTM Assays (Applied Biosystems/ThermoFisher Scientific, Foster City, CA) were used to assess the expression of 93 genes selected based on their selectivity and sensitivity to important hepatic receptors known to be modulated by environmental chemicals; importance in human hepatocyte functionality; and hepatotoxicity. […]
Compound,outcome,AC50
CCC(C)N(C)C(=O)c1cc2ccccc2c(-c2ccccc2Cl)n1 (stereo not given),inactive,
NCCOCCOCCN,inactive,
CCCCCCC(CCCCCCCCCCC(=O)OCC(COC(C)=O)OC(C)=O)OC(C)=O (stereo not given),inactive,
Cc1cc(Cc2ccc(N)c(C)c2)ccc1N,inactive,
Nc1nc(=S)c2[nH]cnc2[nH]1,,14.8 µM (active)
Cc1ccc(C(C)(C)C)c(O)c1,inactive,
CN(C)CCCN(C)CCCN(C)C,inactive,
CC1(C)C(=O)NC(=O)N1CO,inactive,
COC(=O)[C@H]1[C@H]2C[C@@H]3c4[nH]c5cc(OC)ccc5c4CCN3C[C@H]2C[C@@H](OC(=O)c2cc(OC)c(OC)c(OC)c2)[C@@H]1OC,,29.1 µM (active)
CCc1nc(N)nc(N)c1-c1ccc(Cl)cc1,inactive,
CC(=O)O,inactive,
O=C(O)c1cccnc1,inactive,
C=CCc1ccc(OC)c(OC)c1,inactive,
O=C1c2c(O)cccc2Cc2cccc(O)c21,inactive,
CC(C)COC(=O)CCCCC(=O)OCC(C)C,inactive,
Cc1occc(=O)c1O,inactive,
c1ccc2occc2c1,inactive,
CO[C@@H]1COCC[C@@H]1N[C@@H]1CC[C@@](C(=O)N2CCc3ncc(C(F)(F)F)cc3C2)(C(C)C)C1,inactive,
CCCCc1nc2cccnc2n1Cc1ccc(-c2ccccc2-c2nnn[nH]2)cc1,inactive,
C#CC(O)C(CC)CCCC (stereo not given),inactive,

Compound,outcome,AC50
CCc1cc(C2=C(C(=O)O)N(c3ccccc3C(F)(F)F)S(=O)(=O)c3ccccc32)cc2c1OCO2,,78.5 µM (active)
O=C(Oc1ccccc1)c1cccc(C(=O)Oc2ccccc2)c1,inactive,
CC(COCC(C)OC(=O)c1ccccc1)OC(=O)c1ccccc1 (stereo not given),inactive,
CCN(CC)CCOc1ccc(C(=C(Cl)c2ccccc2)c2ccccc2)cc1,,81.8 µM (active)
CCCCCCCCCCCCCCCCO,inactive,
Cn1cnc2c1c(=O)[nH]c(=O)n2C,inactive,
CN(C)C(=O)NC1(c2ccccc2)CCN(CC[C@@]2(c3ccc(F)c(F)c3)CN(C(=O)c3ccccc3)CCO2)CC1,inactive,
C/C=C/C=C/C(=O)O,inactive,
CC1=C(C)S(=O)(=O)CCS1(=O)=O,inactive,
CC(C)(O)c1ccc(CNC(=O)c2cccnc2Oc2ccc(F)cc2)cc1,inactive,
O=C1CCCCC1,inactive,
NC1CCCCC1,inactive,
O=C(O)CN(CC(=O)O)CC(=O)O,inactive,
CCCC(=O)O,inactive,
Oc1ccccc1O,inactive,
CCCCC(CC)COC(=O)CCCCCCCC(=O)OCC(CC)CCCC (stereo not given),inactive,
CC(C)OC(=O)C(C)(C)Oc1ccc(C(=O)c2ccc(Cl)cc2)cc1,inactive,
O=C(O)CC(O)(CC(=O)O)C(=O)O,inactive,
N[C@@H](Cc1c[nH]c2ccccc12)C(=O)O,inactive,
CCCCCCCC(=O)OC,inactive,
